# Source: PubChem BioAssay (Tox21)
# Records with an inconclusive call do not appear. Calls of active or inactive are those of the source. Calls follow the shape of the dose curve; as a rule, active = well fitted inhibition curve with a large enough effect in the repeat runs; inconclusive = weak or mixed curves, or effect the other way; inactive = no such curve, though single readings can be large or run the other way.
# Target: Nuclear receptor ROR-gamma (Homo sapiens) (UniProt P51449)
# Test: qHTS assay to identify small molecule antagonists of the retinoid-related orphan receptor gamma (ROR-gamma) signaling pathway (AID 1159521; also: nearly all actives have a fitted effect of over 50% in size; as to activity change, negative = inhibition: top concentration of the series differs between compounds)
# Settings: Tet-on RORgamma CHO cells, RORE-luciferase, 16 h; series mostly up to 92.4 µM; activity change, negative = inhibition: at the top concentration
# Description: U.S. Tox21 Program National Center for Advancing Translational Sciences [NCATS] NIH Chemical Genomics Center [NCGC] U.S. Environmental Protection Agency [EPA] National Institutes of Environmental Health Sciences [NIEHS] National Toxicology Program [NTP] U.S. Food and Drug Administration [FDA] Tox21 Assay Overview: Nuclear steroid hormone receptors are involved in many biological processes including inflammatory responses, cell proliferation, and apoptosis. Environmental factors or compounds disrupting these nuclear receptor pathways and gene expression may promote susceptibility to immunotoxicants and autoimmune diseases. One important group of these expression factors are the retinoid-related orphan receptors. To assess compounds that may interfere with the retinoid-related orphan receptor gamma (ROR-gamma) transcription factor, a cell-based luciferase assay was used. The CHO cell-based assay utilizes a TET-inducible ROR expression factor and ROR response element-LUC reporter gene. Reporter gene activity was induced using Doxycycline Hyclate and measured after 16 hr incubation. Tet-on ROR gamma CHO cells were used to screen against the Tox21 10K compound library for ROR gamma antagonists by quantification of decreased reporter gene activity in terms of decreased luminescence.
# Tox21 Assay Protocol Summary: Tet-on ROR gamma CHO cells were dispensed at 1,000 cells in 4 uL of culture medium per well into white wall/solid bottom 1536-well plates using a Multidrop Combi (Thermo Scientific, Waltham, MA) dispenser. Following incubation at 37 C and 5% CO2 for 4 hr, 23 nL of compounds dissolved in DMSO, positive controls or DMSO only were transferred by a Pintool station (Kalypsys, San Diego, CA) and after 2 hr incubation at 37 C, one ul of 1 uM (final concentration) of Doxycycline Hyclate was added to all the wells by using a Flying Reagent Dispenser (FRD) (Aurora Discovery, San Diego, CA). After 16 hr incubation at 37 C and 5% CO2, 5 uL of ONE-Glo reagent (Promega Corporation, Madison, WI) was added to each assay plate using FRD. After 30 min incubation at room temperature, luminescence was quantified on a ViewLux plate reader (Perkin Elmer, Waltham, MA).
# % is scaled to controls: 0 for no effect and ±100 for the full control effect; potency is read from the fitted curve at half-maximal effect.
SMILES,"activity change, negative = inhibition",Potency
COS(=O)(=O)c1ccc(C)cc1,-5.28% (inactive),–
CCOC(=O)C1(c2ccccc2)CCN(CCC(C#N)(c2ccccc2)c2ccccc2)CC1,–,18.8 µM (active)
CCN,12.7% (inactive),–
CC(C)C1CCC(Cc2ccc(Cl)cc2)C1(O)Cn1cncn1 (stereo not given),–,30.3 µM (active)
CC(O)C#N (stereo not given),15.1% (inactive),–
Oc1cccc(-c2ccccc2)c1,40.3% (inactive),–
COc1ccc(/C(=C/C(=O)N2CCOCC2)c2ccc(Cl)cc2)cc1OC,-18.5% (inactive),–
ClC1=C(Cl)[C@]2(Cl)[C@@H]3[C@@H](Cl)[C@H](Cl)C[C@@H]3[C@@]1(Cl)C2(Cl)Cl,-31.2% (inactive),–
CCS(=O)(=O)c1cccnc1S(=O)(=O)NC(=O)Nc1nc(OC)cc(OC)n1,-18.3% (inactive),–
CCC(C)c1cc(C(C)(C)C)cc(-n2nc3ccccc3n2)c1O (stereo not given),13.6% [at 42.5 µM] (inactive),–
N#CSCSC#N,–,12.1 µM (active)
N#CCCC(Br)(C#N)CBr (stereo not given),–,21.7 µM (active)
CCCSP(=O)(OCC)SCCC,14.8% (inactive),–
Cc1cc(Cl)ccc1O[C@H](C)C(=O)O,-11.7% (inactive),–
O=C(CCl)Nc1ccccc1,–,21.7 µM (active)
CCCCCCCCCCBr,14.4% (inactive),–
CN(C)CCc1c[nH]c2ccc(O)cc12,-15.3% (inactive),–
O=c1oc2ccccc2c(O)c1Cc1c(O)c2ccccc2oc1=O,–,7.5 µM (active)
CC(C)(C)C(O)C(Oc1ccc(-c2ccccc2)cc1)n1cncn1 (stereo not given),–,27.3 µM (active)
C=CC(=O)OCC(COC(=O)C=C)(COC(=O)C=C)COC(=O)C=C,–,3.44 µM (active)

SMILES,"activity change, negative = inhibition",Potency
COc1ccc(OC)c(CC(C)N)c1 (stereo not given),5.96% (inactive),–
CCCCCCCCc1ccc(O)cc1,50.3% (inactive),–
CC(C)OC(=S)S,–,15.4 µM (active)
Clc1ccc(C(c2ccc(Cl)cc2)C(Cl)(Cl)Cl)cc1,–,61.6 µM (active)
Nc1ccccc1C(=O)Oc1ccc2ccccc2c1,-0.8% (inactive),–
CC(=O)/C=C/c1ccc2c(c1)OCO2,-11.6% (inactive),–
Nc1c(Oc2ccccc2)cc(O)c2c1C(=O)c1ccccc1C2=O,116% [at 42.5 µM] (inactive),–
CC(C)CCCCCOC(=O)c1ccccc1C(=O)OCCCCCC(C)C,-11.4% (inactive),–
COP(=O)(OC)SCn1c(=O)oc2cc(Cl)cnc21,8.5% (inactive),–
O=C(O)c1cc[c]([Hg][Cl])cc1,–,4.86 µM (active)
CC(=O)O[C@H]1CC[C@@]2(C)C(=CC[C@@H]3[C@@H]2CC[C@]2(C)C(=O)CC[C@@H]32)C1,–,48.6 µM (active)
S=C(SSC(=S)N1CCCCC1)N1CCCCC1,–,0.15 µM (active)
Cc1cc(C(C)(C)c2cc(C)c(O)c(C)c2)cc(C)c1O,–,26.4 µM (active)
CN(C)[C@@H]1C(=O)C(C(N)=O)=C(O)[C@@]2(O)C(=O)C3=C(O)c4c(O)ccc(Cl)c4[C@@](C)(O)[C@H]3C[C@@H]12,–,49.6 µM (active)
C=COCCCl,-0.834% (inactive),–
COCC(=O)N(c1c(C)cccc1C)[C@H](C)C(=O)OC,-13.6% (inactive),–
CNC(C)Cc1ccc2c(c1)OCO2 (stereo not given),-17.1% (inactive),–
Nc1ccc([N+](=O)[O-])cc1Cl,-7.66% (inactive),–
SCc1ccco1,-19.1% (inactive),–
Cc1ccc(CCl)cc1,23.4% (inactive),–
